PubChem BioAssay
Activity calls are given as the source filed them.

Experiments:
[1] = test system: Human papillomavirus type 1a protein E7 (residues 44-93); assay: small molecules binding HPV E7 44-93 – biochemical, small-molecule microarray, residues 44-93, 635 nm fluorescence, primary screen (AID 1108); settings: fluorescence 635 nm, higher = more signal;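 also: E7 fragment applied at 1 µg/mL in TBST for 1 h at 4 C; score combines spot fluorescence with its signal to noise ratio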
[2] = hepatitis C replication reporter changes, two-sided – Huh7 cells, luciferase reporter, HCV replication inhibitor project, primary screen (AID 1109); settings: Huh7 HCV replicon luciferase reporter, 48 h; higher = more signal;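 also: huh7 hepatoma cells harbouring a luciferase neomycin HCV replicon reporter; luciferase luminescence as measure of HCV replicon replication; test concentration not given here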
[3] = molecular target: Left-right determination factor 2 (Homo sapiens) (UniProt O00292); assay: small molecules binding LEFTY2 protein – biochemical, small-molecule microarray, 635 nm fluorescence scan, primary screen (AID 1110); settings: higher = more signal
[4] = molecular target: Calmodulin-1 (Homo sapiens) (UniProt P0DP23); assay: small molecules binding calmodulin-1 with EGTA – biochemical, small-molecule microarray, Cy5-labelled CALM1, profiling panel (AID 1111); settings: Cy5-CALM1 binding fluorescence, higher = more signal;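 also: labelled calmodulin applied in Tris saline Tween buffer holding calcium plus EGTA and DTT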
[5] = molecular target: Calmodulin-1 (Homo sapiens) (UniProt P0DP23); assay: small molecules binding Ca-loaded calmodulin-1 – biochemical, small-molecule microarray, Cy5-labelled CALM1, plus calcium, artefact control for SMM control-protein annotation, profiling panel (AID 1112); settings: Cy5-CALM1 binding fluorescence, higher = more signal;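 also: score merges spot fluorescence with signal to noise from triplicate slides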
[6] = probe aWnt5a binding to arrayed compounds – biochemical, biotinylated probe, 635/667 nm fluorescence, primary screen (AID 1113); settings: small-molecule microarray, higher = more signal;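 also: score merges 667 nm fluorescence intensity with signal-to-noise per printed feature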
[7] = probe aShh binding to arrayed compounds – biochemical, biotinylated probe, 635/667 nm fluorescence, primary screen (AID 1114); settings: small-molecule microarray, higher = more signal;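 also: probe is biotin-labelled aShh protein from a stem cell growth factor screen; measures binding of labelled protein to compounds printed on the slide; score merges feature fluorescence at 667 nm with signal-to-noise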
[8] = probe aNog binding to arrayed compounds – biochemical, biotinylated probe, 635/667 nm fluorescence, primary screen (AID 1115); settings: small-molecule microarray, higher = more signal;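 also: probe is biotinylated aNog protein used at 0.15 µg/mL for 1 h at 4 C; z-score combines 667 nm fluorescence of each spot with its signal to noise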
[9] = molecular target: Torsin-1A-interacting protein 1 (Homo sapiens) (UniProt Q5JTV8); assay: compound microarray binding of lysate hLAP1 – cell lysate, small-molecule microarray, COS7 lysate, 635/667 nm fluorescence, primary screen (AID 1116); settings: 635 nm fluorescence, higher = more signal
[10] = molecular target: Alpha-bungarotoxin (Bungarus multicinctus) (UniProt P60615); assay: compounds binding labelled alpha-BTX control protein – biochemical, small-molecule microarray, Alexa647 label, 635/667 nm fluorescence, artefact control for SMM control protein annotation, profiling panel (AID 1117); settings: alpha-BTX-A647 binding fluorescence, higher = more signal
[11] = molecular target: Albumin (Bos taurus) (UniProt P02769); assay: compounds binding labelled BSA control protein – biochemical, small-molecule microarray, Alexa647 label, 635/667 nm fluorescence, artefact control for SMM control protein annotation, profiling panel (AID 1118); settings: BSA-A647 binding, fluorescence 635 nm, higher = more signal;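 also: score merges 667 nm emission intensity and signal-to-noise per printed compound spot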
[12] = probe aXIP binding to arrayed compounds – biochemical, NeuroSMM set, 635/667 nm fluorescence, primary screen (AID 1119); settings: small-molecule microarray, higher = more signal, called active from +8 up or from −8 down;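 also: probe is the protein aXip251-270 applied at 1 µg/mL to compound-printed slides; binding of probe to printed compounds measured as 667 nm fluorescence plus signal to noise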
[13] = probe aNOTCH3 binding on compound microarray – biochemical, small-molecule microarray, 635/667 nm fluorescence, primary screen (AID 1120); settings: higher = more signal;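 also: probe is a biotin-tagged antibody raised against NOTCH3 rather than NOTCH3 protein; score merges spot fluorescence near 667 nm with spot signal to noise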
[14] = probe aNOTCH2 binding on compound microarray – biochemical, small-molecule microarray, 635/667 nm fluorescence, primary screen (AID 1121); settings: higher = more signal;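 also: score merges feature fluorescence read at 667 nm with its signal to noise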
[15] = molecular target: Carbonic anhydrase 2 (Homo sapiens) (UniProt P00918); assay: compounds binding carbonic anhydrase 2 – biochemical, small-molecule microarray, Alexa647-labelled CAII, profiling panel (AID 1122); settings: CAII-A647 binding fluorescence, higher = more signal
[16] = COS7 lysate on small-molecule microarray, probe aHis, 635 nm (AID 1123); settings: COS7 cell lysate, fluorescence, higher = more signal;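 also: z-score combines 667nm fluorescence intensity with signal-to-noise per printed compound spot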
[17] = probe aLAP1 signal on lysate-treated microarray – cell lysate, small-molecule microarray, COS7 lysate, primary screen (AID 1124); settings: probe aLAP1, fluorescence, higher = more signal;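 also: lysate comes from COS7 cells expressing LAP1 and is applied at 0.3 µg/mL; score merges spot fluorescence near 667 nm with signal-to-noise over triplicate slides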
[18] = test system: Sam68 (KHDRBS1); assay: compounds binding KHDRBS1 protein – biochemical, small-molecule microarray, 635 nm fluorescence, primary screen (AID 1125); settings: higher = more signal;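 also: score merges 667 nm channel intensity with signal to noise over triplicate slides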
[19] = test system: Chordin-like protein 2 (CHRDL2); assay: compounds binding chordin-like 2 – biochemical, small-molecule microarray, 635 nm fluorescence, primary screen (AID 1126); settings: fluorescence 635 nm, higher = more signal;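 also: printed compound slides probed with Chrdl2 protein at 4 µg/mL for 1 h at 4 C; score merges 667 nm emission intensity with signal to noise over three replicate slides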
[20] = molecular target: Concanavalin-A (Canavalia ensiformis) (UniProt P02866); assay: compounds binding concanavalin A lectin – biochemical, small-molecule microarray, Alexa647 label, 635 nm, artefact control for SMM control protein annotation, primary screen (AID 1127); settings: ConA-A647 binding fluorescence, higher = more signal;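 also: z combines 667 nm emission intensity with signal-to-noise across three replicate slides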
Chain of Concanavalin-A (Canavalia ensiformis) (P02866 whole entry, looked up): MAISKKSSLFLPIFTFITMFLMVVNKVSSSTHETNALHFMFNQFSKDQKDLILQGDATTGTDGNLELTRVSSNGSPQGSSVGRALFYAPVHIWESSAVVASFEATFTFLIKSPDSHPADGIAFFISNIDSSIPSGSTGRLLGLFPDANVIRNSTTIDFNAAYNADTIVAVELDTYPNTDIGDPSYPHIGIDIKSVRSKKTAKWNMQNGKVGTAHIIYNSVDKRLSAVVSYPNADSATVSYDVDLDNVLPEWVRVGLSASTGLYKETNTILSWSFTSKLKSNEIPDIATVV

Chain of Alpha-bungarotoxin (Bungarus multicinctus) (P60615 whole entry, looked up): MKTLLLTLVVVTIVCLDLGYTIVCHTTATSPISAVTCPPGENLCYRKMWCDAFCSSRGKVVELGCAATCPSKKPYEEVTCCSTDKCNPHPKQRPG
Chain of Left-right determination factor 2 (Homo sapiens) (O00292 whole entry, looked up): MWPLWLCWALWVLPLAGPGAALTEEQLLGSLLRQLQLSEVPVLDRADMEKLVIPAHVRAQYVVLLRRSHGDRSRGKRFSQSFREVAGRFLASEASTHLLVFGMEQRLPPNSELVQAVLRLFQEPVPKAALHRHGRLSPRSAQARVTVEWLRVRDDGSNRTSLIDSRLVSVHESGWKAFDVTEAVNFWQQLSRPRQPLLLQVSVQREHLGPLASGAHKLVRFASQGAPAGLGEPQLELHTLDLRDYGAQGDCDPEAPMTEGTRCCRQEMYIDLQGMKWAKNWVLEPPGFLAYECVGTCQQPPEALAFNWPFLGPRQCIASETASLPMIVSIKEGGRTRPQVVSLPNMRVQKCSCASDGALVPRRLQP
Chain of Torsin-1A-interacting protein 1 (Homo sapiens) (Q5JTV8 whole entry, looked up): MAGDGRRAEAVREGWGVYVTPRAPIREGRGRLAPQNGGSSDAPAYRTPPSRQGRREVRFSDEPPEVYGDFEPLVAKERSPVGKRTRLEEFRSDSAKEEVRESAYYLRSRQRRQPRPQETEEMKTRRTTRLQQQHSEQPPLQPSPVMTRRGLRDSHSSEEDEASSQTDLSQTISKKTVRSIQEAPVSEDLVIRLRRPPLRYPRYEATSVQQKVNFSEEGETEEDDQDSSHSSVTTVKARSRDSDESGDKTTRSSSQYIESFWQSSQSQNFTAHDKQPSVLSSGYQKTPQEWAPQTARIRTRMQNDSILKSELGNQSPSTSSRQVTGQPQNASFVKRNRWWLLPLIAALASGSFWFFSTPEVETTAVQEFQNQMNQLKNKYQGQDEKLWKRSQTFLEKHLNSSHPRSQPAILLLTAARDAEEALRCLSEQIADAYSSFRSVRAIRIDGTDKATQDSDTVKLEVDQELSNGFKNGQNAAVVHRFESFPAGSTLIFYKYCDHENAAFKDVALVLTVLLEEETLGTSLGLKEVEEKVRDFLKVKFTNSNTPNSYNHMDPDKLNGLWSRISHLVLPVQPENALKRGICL
Chain of Albumin (Bos taurus) (P02769 whole entry, looked up): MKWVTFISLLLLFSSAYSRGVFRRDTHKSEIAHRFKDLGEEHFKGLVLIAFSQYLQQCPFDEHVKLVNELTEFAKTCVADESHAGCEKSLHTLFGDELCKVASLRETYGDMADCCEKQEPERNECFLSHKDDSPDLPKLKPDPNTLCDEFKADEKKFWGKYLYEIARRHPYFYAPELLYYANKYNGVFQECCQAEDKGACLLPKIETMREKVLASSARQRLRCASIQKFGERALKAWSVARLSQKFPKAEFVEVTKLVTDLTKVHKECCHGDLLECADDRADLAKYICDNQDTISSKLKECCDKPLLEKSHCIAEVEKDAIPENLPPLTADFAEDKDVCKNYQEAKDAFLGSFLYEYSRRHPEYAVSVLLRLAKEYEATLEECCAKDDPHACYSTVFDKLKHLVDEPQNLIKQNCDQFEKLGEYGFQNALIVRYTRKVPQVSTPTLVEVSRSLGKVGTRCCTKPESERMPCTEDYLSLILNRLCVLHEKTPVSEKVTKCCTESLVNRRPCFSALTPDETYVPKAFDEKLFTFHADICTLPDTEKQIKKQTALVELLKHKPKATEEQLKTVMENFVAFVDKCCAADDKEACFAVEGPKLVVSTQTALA

SMILES | composite z-score [1] | z-score [2] | composite z-score [3] | composite z-score [4] | composite z-score [5] | composite z-score [6] | composite z-score [7] | composite z-score [8] | composite z-score [9] | composite z-score [10] | composite z-score [11] | composite Z-score [12] | composite z-score [13] | composite z-score [14] | composite z-score [15] | composite z-score [16] | composite z-score [17] | composite z-score [18] | composite z-score [19] | composite z-score [20]
C=C(/C(=C/C[C@@H](OC(C)=O)c1ccc(OCCO)cc1)c1cc(C(=O)OC)ccc1OC)C(C)C | -0.544 | -0.161 | 0.354 | 0.0164 | -0.258 | -0.181 | -0.0769 | -0.237 | 0.651 | 1.31 | 0.296 | 0.185 (inactive) | -0.0417 | -0.127 | 0.735 | 0.303 | 1.2 | 0.938 | -0.137 | 0.697
COC(=O)C1N=C(c2ccc(OCCCO)cc2)N(c2ccccc2)O1 (stereo not given) | 0.154 | -2.69 | 0.681 | 0.933 | 0.576 | -0.196 | -0.0681 | 0.438 | 0.924 | 2.07 | 0.878 | 0.608 (inactive) | 0.187 | -0.0073 | 0.403 | 1.1 | 0.382 | 1.14 | 0.236 | 1.11
COCCOC(=O)N1C(=O)[C@@]2(c3ccccc31)[C@H](c1ccccc1OCCO)N1[C@H](c3ccccc3)[C@H](c3ccccc3)OC(=O)[C@H]1[C@@H]2C(N)=O | 1.19 | -2.76 | 0.574 | 1.93 | 0.208 | 0.0317 | 0.0121 | 0.389 | 1.29 | 1.14 | 0.856 | 1.26 (inactive) | -0.0324 | -0.181 | 0.565 | 2.36 | 1.01 | 1.3 | 0.651 | 1.18
CCOC(=O)C=Cc1ccccc1O | 1.22 | -2.36 | 0.233 | -0.166 | -0.72 | -0.0462 | 0.151 | -0.0381 | 0.0446 | 0.377 | 0.725 | -0.116 (inactive) | 0.186 | 0.0295 | 0.188 | 0.466 | 0.163 | 1.01 | 0.0871 | 0.591
NC(=O)[C@H]1[C@@H]2C(=O)O[C@@H](c3ccccc3)[C@@H](c3ccccc3)N2[C@@H](c2ccc(O)cc2)[C@]12C(=O)Nc1ccccc12 | -0.0092 | -0.449 | -0.194 | -0.408 | 0.517 | -0.0124 | -0.214 | -0.0753 | -0.428 | -1.15 | 0.295 | 0.355 (inactive) | -0.307 | -0.173 | 0.769 | -0.115 | 0.0182 | -0.783 | -1.22 | -0.411
[N-]=[N+]=NCc1ccccc1[C@@H]1OC(c2ccc(OCCCO)cc2)=N[C@]1(Cc1ccccc1)C(=O)NCCN1CCOCC1 | 1.42 | -2.37 | 0.133 | 1.2 | 0.558 | 0.0825 | 0.1 | 0.684 | 0.946 | 0.63 | 0.501 | -0.016 (inactive) | 0.369 | 0.128 | 0.676 | 1.98 | 0.994 | 1.18 | 0.325 | 1.12
